18 molecules from PubChem BioAssay (EPA / NIEHS) can be followed below.

Inconclusive results are not listed. Activity calls are given as the source filed them. The calls were made as follows: active = hit-call score of the fitted dose curve at least 0.9, where 1 is the maximum; inconclusive = response in the unintended direction; inactive = score below 0.9.

Assay [1] deals with Estrogen receptor (Homo sapiens) (UniProt P03372). Briefly: NVS_NR_hER: NovaScreen (NVS) Nuclear Receptor Binding Assay for human Estrogen Receptor (ER) (AID 2283348). The essentials:
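MCF7-derived receptor extract, radiolabelled ligand, competitive displacement. Read: scintillation counts at 18 h. DMSO = negative control/baseline. Primary 25 uM duplicate; follow-up concentration–response.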

Assay [2] shares this target. Briefly: OT_ER_ERaERa_1440: Odyssey Thera (OT) 24-hour HEK293T Protein-Complementation Assay for Estrogen Receptor-alpha/-alpha Homodimer (AID 2283349).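 Also: hits raise fluorescence above DMSO for agonists and antagonists alike.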 The essentials: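 Cells (HEK293T) carrying the fragment-tagged ERα LBD (aa 310-547) pair are treated with chemical for 24 hours. Nuclear and/or cytoplasmic fluorescence is then quantified on a laser scanning cytometer. Activity is scored as signal gain against DMSO.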

The target of assay [3] is Estrogen receptor beta (Homo sapiens) (UniProt Q92731). The assay is described as follows: OT_ER_ERbERb_0480: Odyssey Thera (OT) 8-hour HEK293T Protein-Complementation Assay for Estrogen Receptor-beta/-beta Homodimer (AID 2283357).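 Also: active means signal gain over DMSO baseline.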 The essentials: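 Homodimerization of ER-beta LBD measured by protein-fragment complementation in HEK293T; 8 h dosing; fixed, Draq5 counterstain; fluorescence intensity gain over DMSO baseline, positive fitting direction; laser scanning cytometry.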

For assay [4], the target named is T1, Estrogen receptor (Homo sapiens) + Estrogen receptor beta (Homo sapiens) (UniProt P03372+Q92731). Briefly: OT_ER_ERaERb_0480: Odyssey Thera (OT) 8-hour HEK293T Protein-Complementation Assay for Estrogen Receptor-alpha/-beta Heterodimer (AID 2283352). The essentials:
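HEK293T cells expressing ER-alpha/ER-beta LBD fusions to complementary reporter fragments were dosed with compound for 8 hours. Heterodimer formation was read as increased nuclear (agonist) or nuclear plus cytoplasmic (antagonist) mean fluorescence intensity versus DMSO vehicle.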

For assay [5], the target named is Androgen Receptor/SRC-1 Co-activator, AR (gene 367) (UniProt P10275). The assay is described as follows: OT_AR_ARSRC1_0960: Odyssey Thera (OT) 16-hour HEK293T Protein-Complementation Assay for Androgen Receptor/SRC-1 Co-activator (AID 2283353).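 Also: actives raise the signal above DMSO so potency reflects increased AR and SRC-1 complex.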 The essentials: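 Stable HEK293T line carries AR and SRC-1 each linked to a Venus fragment; chemicals are applied for 16 h, cells imaged at two wavelengths, and the 488 nm nucleus/cytoplasm ratio is taken as the signal, rising relative to DMSO.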

Assay [6] shares this target. The assay is described as follows: OT_AR_ARSRC1_0480: Odyssey Thera (OT) 8-hour HEK293T Protein-Complementation Assay for Androgen Receptor/SRC-1 Co-activator (AID 2283354).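 Also: hits raise the complementation signal above DMSO so AC50 marks enhancers.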 The method in brief:
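Split-Venus PCA, stable HEK293T, AR/SRC-1 fusions; 8 h exposure. Readout: 488nm N/C fluorescence ratio, ≥400 cells/image; fitted upward vs DMSO baseline.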

Assay [7] deals with T1, Estrogen receptor (Homo sapiens) + Estrogen receptor beta (Homo sapiens). The assay is described as follows: OT_ER_ERaERb_1440: Odyssey Thera (OT) 24-hour HEK293T Protein-Complementation Assay for Estrogen Receptor-alpha/-beta Homodimer (AID 2283356).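 Also: heteromer of ER alpha and ER beta binding domains; hits raise reporter fluorescence and both agonists and antagonists give an increase.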 The essentials: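 HEK293T cells stably expressing a PCA pair of ERα LBD (aa 310-547) and ERβ LBD (aa 263-489) were dosed for 24 h. Fluorescence intensity increase versus DMSO vehicle was fitted as gain-of-signal.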

Assay [8] has as its target human Thyroid Receptor Alpha (TRa), THRA (gene 7067) (UniProt P10827). The assay is described as follows: NVS_NR_hTRa_Antagonist: NovaScreen (NVS) Nuclear Receptor Binding Assay for human Thyroid Receptor Alpha Antagonism (TRa) (AID 2283362).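 Also: activity is loss of signal relative to DMSO baseline.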 The essentials:
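Cell-free binding assay on extracted receptor protein, read 1 h after chemical dosing by AlphaLISA chemiluminescence; loss of signal relative to DMSO baseline marks antagonism. Primary screen ran in duplicate at 25 uM, with concentration series for actives.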

Assay [9] has as its target Glucocorticoid receptor (Homo sapiens) (UniProt P04150). Briefly: NVS_NR_hGR: NovaScreen (NVS) Nuclear Receptor Binding Assay for human Glucocorticoid Receptor (GR) (AID 2283363).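 Also: activity is loss of specific radioligand binding signal relative to DMSO.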 The method in brief: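 Filter scintillation readout of tritiated/iodinated radioligand displaced by test chemical; cell-free extracted protein; 16 h. DMSO = negative control/baseline. Duplicate single-point 25 uM screen, then concentration-response on actives.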

In assay [10] the target is rat Androgen Receptor (AR), Ar (gene 24208) (UniProt P15207). The assay is described as follows: NVS_NR_rAR: NovaScreen (NVS) Nuclear Receptor Binding Assay for rat Androgen Receptor (AR) (AID 2283366). The method in brief: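 Actives from a duplicate single-concentration (25 uM) primary run went on to concentration series. Displacement of radioligand was counted by filtration and scintillation, 18 h post-dose, using prostate extracts from testosterone-pretreated rats, with DMSO as baseline.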

Assay [11] has as its target Retinoic acid receptor alpha (Homo sapiens) (UniProt P10276). The assay is described as follows: NVS_NR_hRARa_Agonist: NovaScreen (NVS) Nuclear Receptor Binding Assay for human Retinoic Acid Alpha Receptor Agonism (RAR) (AID 2283361). The essentials:
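TR-FRET signal, 2 h post-dosing; cell-free extracted protein; DMSO = baseline, positive fitting direction; 25 uM single-point duplicate, then concentration series for actives.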

Assay [12] addresses human Peroxisome Proliferator-activated Receptor alpha (PPARa), PPARA (gene 5465) (UniProt Q07869). Briefly: NVS_NR_hPPARa: NovaScreen (NVS) Nuclear Receptor Binding Assay for human Peroxisome Proliferator-activated Receptor alpha (PPARa) (AID 2283359).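 Also: activity means loss of TR-FRET signal versus DMSO baseline.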 The method in brief: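 TR-FRET signal measured at 1 h post-dosing; loss-of-signal versus DMSO negative control taken as activity. Extracted gene-protein, cell-free format. Initial single-point duplicates at 25 uM, then concentration-response retests.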

For assay [13], the target named is Nuclear receptor subfamily 1 group I member 2 (Homo sapiens) (UniProt O75469). The assay is described as follows: NVS_NR_hPXR: NovaScreen (NVS) Nuclear Receptor Binding Assay for human Pregnane X Receptor (PXR) (AID 2283365).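 Also: a drop in FRET signal versus DMSO baseline means the compound binds.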 The essentials:
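Cell-free binding assay with extracted human PXR protein, read by TR-FRET 2 h after dosing; loss of signal relative to DMSO baseline indicates binding. Primary screen at 25 uM in duplicate, actives retested in concentration series.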

The test system of assay [14] is guinea pig Dopamine Transporter (DAT), gene 100714898. The assay is described as follows: NVS_TR_gDAT: NovaScreen (NVS) Transporter Assay for guinea pig Dopamine Transporter (DAT) (AID 2283369).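 Also: active compounds lower bound radioligand signal relative to DMSO.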 The essentials: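 Guinea pig striatal membranes; radioligand displacement measured by filter-based scintillation counting 2 h after dosing. Initial duplicate screen at 25 uM, then concentration-response up to 50 uM for hits; loss of signal versus DMSO baseline.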

Assay [15] concerns the target human Dopamine Transporter (DAT), SLC6A3 (gene 6531) (UniProt Q01959). Briefly: NVS_TR_hDAT: NovaScreen (NVS) Transporter Assay for human Dopamine Transporter (DAT) (AID 2283374).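 Also: activity means loss of bound radioligand signal relative to DMSO.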 The method in brief: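 hDAT membranes + tritiated/iodinated radioligand, competitive displacement; 1 h; filter scintillation readout. Single conc 25 uM (duplicate), then conc-response for actives. DMSO = negative control.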

Assay [16] addresses Retinoic acid receptor alpha (Homo sapiens) (UniProt P10276). The assay is described as follows: NVS_NR_hRAR_Antagonist: NovaScreen (NVS) Nuclear Receptor Binding Assay for human Retinoic Acid Alpha Receptor Antagonism (RAR) (AID 2283358). The method in brief:
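Read-out: time-resolved FRET binding signal, 2 h post-dose, cell-free extracted protein. Antagonism scored as signal loss versus DMSO negative control. Primary single-concentration screen at 25 uM in duplicate; concentration series for actives.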

Chain of Nuclear receptor subfamily 1 group I member 2 (Homo sapiens) (O75469 whole entry, looked up): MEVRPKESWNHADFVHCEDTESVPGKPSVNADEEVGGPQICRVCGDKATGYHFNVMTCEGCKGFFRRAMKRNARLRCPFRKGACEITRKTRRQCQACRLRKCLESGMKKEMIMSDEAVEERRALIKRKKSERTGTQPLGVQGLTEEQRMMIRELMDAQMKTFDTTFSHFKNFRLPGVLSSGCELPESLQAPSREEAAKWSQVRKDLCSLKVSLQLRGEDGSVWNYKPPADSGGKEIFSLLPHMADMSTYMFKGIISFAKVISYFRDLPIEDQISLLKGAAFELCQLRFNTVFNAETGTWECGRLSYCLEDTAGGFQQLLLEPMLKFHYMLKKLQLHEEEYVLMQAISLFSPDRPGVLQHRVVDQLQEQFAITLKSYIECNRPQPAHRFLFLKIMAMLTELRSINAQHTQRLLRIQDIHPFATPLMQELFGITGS
Chain of Estrogen receptor (Homo sapiens) (P03372 whole entry, looked up): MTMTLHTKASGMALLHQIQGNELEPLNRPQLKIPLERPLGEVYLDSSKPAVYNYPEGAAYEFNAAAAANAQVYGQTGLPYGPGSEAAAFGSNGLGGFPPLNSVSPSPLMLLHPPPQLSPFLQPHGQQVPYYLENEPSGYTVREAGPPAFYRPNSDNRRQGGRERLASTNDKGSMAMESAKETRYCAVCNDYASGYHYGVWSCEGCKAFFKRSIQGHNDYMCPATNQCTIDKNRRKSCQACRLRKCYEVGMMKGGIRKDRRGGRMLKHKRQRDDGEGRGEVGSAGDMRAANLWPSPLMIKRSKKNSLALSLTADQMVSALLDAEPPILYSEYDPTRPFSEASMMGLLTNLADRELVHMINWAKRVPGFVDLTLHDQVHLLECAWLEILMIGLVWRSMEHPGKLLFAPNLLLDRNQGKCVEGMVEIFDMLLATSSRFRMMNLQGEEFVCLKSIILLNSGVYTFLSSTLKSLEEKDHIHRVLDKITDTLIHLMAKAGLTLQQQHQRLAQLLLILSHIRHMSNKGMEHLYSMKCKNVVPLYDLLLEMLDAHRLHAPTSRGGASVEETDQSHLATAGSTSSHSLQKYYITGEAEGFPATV
T1 sequence (P03372 whole entry, looked up, the tested form may be a part): as the sequence (P03372 whole entry, looked up) above
T1 sequence (Q92731 whole entry, looked up, the tested form may be a part): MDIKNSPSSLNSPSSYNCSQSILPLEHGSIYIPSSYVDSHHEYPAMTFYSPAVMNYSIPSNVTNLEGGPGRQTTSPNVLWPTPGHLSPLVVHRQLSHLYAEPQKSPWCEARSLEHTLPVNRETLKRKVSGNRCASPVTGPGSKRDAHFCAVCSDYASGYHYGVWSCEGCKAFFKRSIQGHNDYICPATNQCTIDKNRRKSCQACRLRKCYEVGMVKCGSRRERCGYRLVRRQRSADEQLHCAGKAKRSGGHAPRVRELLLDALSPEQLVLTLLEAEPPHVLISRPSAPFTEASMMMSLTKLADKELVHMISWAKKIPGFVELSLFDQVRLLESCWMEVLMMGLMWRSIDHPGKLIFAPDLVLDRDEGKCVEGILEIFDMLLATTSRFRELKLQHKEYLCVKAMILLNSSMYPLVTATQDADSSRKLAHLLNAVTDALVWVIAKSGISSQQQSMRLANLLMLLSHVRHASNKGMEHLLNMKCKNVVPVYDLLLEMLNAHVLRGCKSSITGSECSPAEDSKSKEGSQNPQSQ
Chain of Estrogen receptor beta (Homo sapiens) (Q92731 whole entry, looked up, the tested form may be a part): as above
Chain of rat Androgen Receptor (AR), Ar (gene 24208) (P15207 whole entry, looked up): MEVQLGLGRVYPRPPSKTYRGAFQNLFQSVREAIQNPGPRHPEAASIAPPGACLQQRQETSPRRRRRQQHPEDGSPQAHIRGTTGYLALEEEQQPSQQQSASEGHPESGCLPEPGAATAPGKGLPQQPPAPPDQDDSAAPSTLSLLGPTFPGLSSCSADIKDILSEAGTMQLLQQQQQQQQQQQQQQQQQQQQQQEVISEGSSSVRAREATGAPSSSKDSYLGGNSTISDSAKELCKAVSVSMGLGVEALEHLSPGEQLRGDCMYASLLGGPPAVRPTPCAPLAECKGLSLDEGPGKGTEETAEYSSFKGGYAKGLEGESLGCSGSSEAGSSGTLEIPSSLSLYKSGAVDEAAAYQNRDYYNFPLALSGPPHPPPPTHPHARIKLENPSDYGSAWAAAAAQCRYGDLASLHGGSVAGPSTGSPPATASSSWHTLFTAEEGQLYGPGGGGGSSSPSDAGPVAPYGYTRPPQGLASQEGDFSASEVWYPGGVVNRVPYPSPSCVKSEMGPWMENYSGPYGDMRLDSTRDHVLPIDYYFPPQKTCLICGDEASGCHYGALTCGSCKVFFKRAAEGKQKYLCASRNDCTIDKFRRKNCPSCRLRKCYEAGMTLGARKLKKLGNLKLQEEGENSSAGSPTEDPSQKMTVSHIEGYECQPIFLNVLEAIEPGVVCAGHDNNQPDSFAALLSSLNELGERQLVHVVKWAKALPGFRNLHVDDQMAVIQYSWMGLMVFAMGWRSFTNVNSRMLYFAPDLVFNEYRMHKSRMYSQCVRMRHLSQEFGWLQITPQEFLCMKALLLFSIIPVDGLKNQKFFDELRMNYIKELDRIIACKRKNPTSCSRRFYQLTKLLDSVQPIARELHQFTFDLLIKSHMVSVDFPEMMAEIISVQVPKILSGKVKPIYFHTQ
Chain of Glucocorticoid receptor (Homo sapiens) (P04150 whole entry, looked up): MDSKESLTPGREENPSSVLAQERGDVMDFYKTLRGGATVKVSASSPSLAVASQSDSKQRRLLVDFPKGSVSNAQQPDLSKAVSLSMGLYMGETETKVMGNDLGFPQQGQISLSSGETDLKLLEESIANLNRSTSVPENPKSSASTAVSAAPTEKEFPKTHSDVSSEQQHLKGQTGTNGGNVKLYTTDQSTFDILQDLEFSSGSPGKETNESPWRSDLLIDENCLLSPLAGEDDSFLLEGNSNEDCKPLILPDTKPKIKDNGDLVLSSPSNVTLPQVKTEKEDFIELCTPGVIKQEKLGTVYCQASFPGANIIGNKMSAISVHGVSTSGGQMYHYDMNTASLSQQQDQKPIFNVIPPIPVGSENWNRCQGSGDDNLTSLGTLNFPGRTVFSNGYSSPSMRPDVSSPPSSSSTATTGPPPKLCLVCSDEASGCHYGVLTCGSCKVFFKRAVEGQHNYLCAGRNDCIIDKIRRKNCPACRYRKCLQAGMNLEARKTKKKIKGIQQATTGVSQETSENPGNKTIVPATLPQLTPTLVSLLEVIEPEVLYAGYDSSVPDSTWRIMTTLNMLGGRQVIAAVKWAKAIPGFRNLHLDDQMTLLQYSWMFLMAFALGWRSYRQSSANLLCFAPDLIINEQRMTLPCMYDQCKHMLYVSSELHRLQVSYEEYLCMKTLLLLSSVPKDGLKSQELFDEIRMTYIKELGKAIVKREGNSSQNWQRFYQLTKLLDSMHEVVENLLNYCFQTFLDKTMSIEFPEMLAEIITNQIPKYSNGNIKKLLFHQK
Chain of Androgen Receptor/SRC-1 Co-activator, AR (gene 367) (P10275 whole entry, looked up, the tested form may be a part): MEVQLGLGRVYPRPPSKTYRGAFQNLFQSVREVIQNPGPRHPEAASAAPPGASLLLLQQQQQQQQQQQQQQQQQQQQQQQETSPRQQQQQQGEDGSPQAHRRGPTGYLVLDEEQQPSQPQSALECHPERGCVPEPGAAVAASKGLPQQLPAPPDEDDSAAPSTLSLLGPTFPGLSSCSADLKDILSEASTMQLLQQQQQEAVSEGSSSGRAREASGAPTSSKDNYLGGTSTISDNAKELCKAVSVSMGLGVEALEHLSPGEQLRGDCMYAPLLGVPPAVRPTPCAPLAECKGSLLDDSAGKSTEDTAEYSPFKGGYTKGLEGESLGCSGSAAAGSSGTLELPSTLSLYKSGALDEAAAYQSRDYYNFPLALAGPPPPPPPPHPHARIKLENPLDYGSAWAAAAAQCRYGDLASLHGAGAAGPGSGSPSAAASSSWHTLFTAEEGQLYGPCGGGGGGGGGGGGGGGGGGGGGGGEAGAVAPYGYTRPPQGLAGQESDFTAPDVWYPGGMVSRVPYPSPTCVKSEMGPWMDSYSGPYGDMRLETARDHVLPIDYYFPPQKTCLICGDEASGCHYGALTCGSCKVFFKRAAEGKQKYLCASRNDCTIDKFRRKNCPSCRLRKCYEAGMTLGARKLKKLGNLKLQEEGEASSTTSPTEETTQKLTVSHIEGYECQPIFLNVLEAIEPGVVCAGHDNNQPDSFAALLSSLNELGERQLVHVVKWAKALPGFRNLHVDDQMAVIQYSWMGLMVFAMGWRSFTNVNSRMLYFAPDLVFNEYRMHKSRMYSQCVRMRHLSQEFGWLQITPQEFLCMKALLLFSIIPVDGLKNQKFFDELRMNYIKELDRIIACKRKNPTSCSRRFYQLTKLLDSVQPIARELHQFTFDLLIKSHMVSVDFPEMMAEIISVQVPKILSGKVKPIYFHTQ
Chain of human Thyroid Receptor Alpha (TRa), THRA (gene 7067) (P10827 whole entry, looked up): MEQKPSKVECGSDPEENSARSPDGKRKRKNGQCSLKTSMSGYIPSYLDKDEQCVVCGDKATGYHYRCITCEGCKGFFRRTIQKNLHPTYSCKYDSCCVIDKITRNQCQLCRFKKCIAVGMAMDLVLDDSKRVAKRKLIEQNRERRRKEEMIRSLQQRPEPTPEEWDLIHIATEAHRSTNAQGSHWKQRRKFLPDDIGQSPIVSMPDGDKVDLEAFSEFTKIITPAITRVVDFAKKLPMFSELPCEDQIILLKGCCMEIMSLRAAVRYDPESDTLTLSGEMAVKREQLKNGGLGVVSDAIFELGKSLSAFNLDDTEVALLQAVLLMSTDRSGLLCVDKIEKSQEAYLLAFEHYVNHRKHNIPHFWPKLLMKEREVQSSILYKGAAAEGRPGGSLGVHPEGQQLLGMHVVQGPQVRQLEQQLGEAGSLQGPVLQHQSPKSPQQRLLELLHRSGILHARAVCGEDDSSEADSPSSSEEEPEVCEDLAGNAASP

In the case of `CC(C)(C)C(=O)C1C(=O)c2ccccc2C1=O`, the call in assay [1] was inactive.
As for `CCCCCCCCn1sc(Cl)c(Cl)c1=O`, the AC50 in assay [1] was 0.549 µM (active). For the same molecule, the result in assay [2] and in [3] was inactive.
On to `CC(C)OC=O`, for which, in [2], the molecule was called inactive.
As to `CCN=C1C=CC(=C(c2ccc(N(CC)CC)cc2)c2ccc(N(CC)CC)cc2)c2ccccc21`, the AC50 in assay [1] is 13.8 µM (active); in [5], 0.451 µM (active); in assay [6] it was 1.04 µM (active); in [8], 1.15 µM (active); in [9] it was 0.404 µM (active); in assay [10], 1.05 µM (active). The outcome in assay [2], in assay [4], in assay [7] and in assay [3] was inactive.
Turning to `CCCCC(CC)COC(=O)c1ccc(N(C)C)cc1` (centres undefined), the call in [2], in assay [4], in assay [7] and in [3] was inactive.
As for `CCN=c1cc2oc3cc(NCC)c(C)cc3c(-c3ccccc3C(=O)OCC)c-2cc1C`, the concentration at half-maximal activity (AC50) in [1] was 5.29 µM (active); in assay [2] it was 62.3 µM (active); in assay [4], 71.3 µM (active); in [5], 0.55 µM (active); in assay [6], 12.5 µM (active); in [3] it was 55.1 µM (active). Besides, the AC50 in assay [11] was 18.1 µM (active); in [8], 38.3 µM (active); in [9] it was 9.39 µM (active); in assay [10] it was 6.57 µM (active). The outcome in [7] was inactive.
On to `CCCCOC(=O)C(C)O` (centres undefined), for which the result in assay [1] and in assay [2] was inactive.
In the case of `CCCCCCCC/C=C\CCCCCCCC(=O)N(C)CC(=O)O`, the molecule was called inactive in [2], in assay [4], in assay [7], in assay [3], in assay [12] and in [13]. Moreover, the AC50 in [9] was 4.85 µM (active).
As to `Cc1ccc(O)c(-n2nc3ccccc3n2)c1`, the result in assay [1], in assay [2], in [4], in [7] and in [3] was inactive.
Regarding `F[Si-2](F)(F)(F)(F)F`, the result in assay [2], in [4], in [5], in [6] and in assay [7] was inactive.
For the molecule `O=C1C=CC(=O)N1c1ccc(Cc2ccc(N3C(=O)C=CC3=O)cc2)cc1`, the molecule was classed as inactive in assay [1] and in assay [15]. For the same molecule, in [14], the AC50 was 11.3 µM (active).
As for `CCCCCCCCCc1ccc(OCCO)cc1`, the molecule was classed as inactive in [1] and in assay [13]. Moreover, the AC50 is 19.7 µM (active) in assay [2]; 4.81 µM (active) in assay [4]; 20 µM (active) in assay [5]; 25.4 µM (active) in [6]; 4.94 µM (active) in [7]; 4.92 µM (active) in assay [3].
Consider `CCCCCCCC/C=C\CCCCCCCC(=O)OCC(O)CO` (centres undefined), for which the call in assay [2], in [4], in [5], in assay [6], in assay [7] and in [3] was inactive. Also, the molecule was called inactive in [16]. Besides, the half-maximal activity concentration (AC50) was 17 µM (active) in [12], 8.56 µM (active) in assay [13] and 34.8 µM (active) in assay [10].
With `CCc1cc(Cc2cc(CC)c(N)c(CC)c2)cc(CC)c1N`, the concentration at half-maximal activity (AC50) in assay [1] is 0.0643 µM (active); in assay [7], 12.4 µM (active). For the same molecule, the molecule was classed as inactive in assay [2], in [4], in assay [3] and in [13].
For the molecule `CCOC(OCC)OCC`, the molecule was called inactive in [2], in assay [4], in assay [7], in assay [3] and in assay [13].
Take `Cc1ccc([N+](=O)[O-])c(C)c1`: in [2], the molecule was called inactive.
As to `CC(C)(C)c1cc(Cc2cc(C(C)(C)C)c(O)c(C(C)(C)C)c2)cc(C(C)(C)C)c1O`, the molecule was called inactive in assay [2], in [4], in assay [7], in assay [3] and in [13].
Consider `CCC(Cc1c(I)cc(I)c(N)c1I)C(=O)O` (centres undefined), for which the outcome in assay [1] and in assay [2] was inactive.

For orientation: AC50 means the midpoint of the concentration-response curve, whichever way the signal moves.
